According to PubChem BioAssay (NCI):
The panel holds about 79,000 compounds, 15% with a hit somewhere; the sample as a whole holds those more often. Values without a mark were called inactive. Activity calls are given as the source filed them. Rule as the data show it: active = growth inhibition above about 70%; inactive = the rest.

Assays:
[1] = NCI Yeast Anticancer Drug Screen. Data for the rad50 strain (AID 155);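 also: 0% = growth of vehicle-only cultures of the same strain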; conditions: S. cerevisiae rad50 strain growth inhibition; at 50.0 µM; active compounds read high
In short: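 DNA repair mutant yeast, compound exposure, growth read-out; inhibition is taken relative to vehicle.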

[2] = NCI Yeast Anticancer Drug Screen. Data for the mec2-1 strain (AID 157); conditions: S. cerevisiae mec2-1 strain, at 50.0 µM, active compounds read high
In short: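 Strain: mec2-1 (DNA repair/cell cycle alteration). Compound exposure, then growth measured; inhibition expressed relative to vehicle.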

[3] = NCI Yeast Anticancer Drug Screen. Data for the sgs1 mgt1 strain (AID 161);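 also: 0% = growth of cultures given vehicle only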; conditions: S. cerevisiae sgs1 mgt1 strain, at 50.0 µM, active compounds read high
In short: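 Read-out: growth inhibition vs vehicle controls. Cells: mutant yeast strain deficient in DNA damage repair.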

[4] = NCI Yeast Anticancer Drug Screen. Data for the cln2 rad14 strain (AID 165);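 also: 0% = growth equal to vehicle treated cultures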; conditions: S. cerevisiae cln2 rad14 strain, at 50.0 µM, active compounds read high
In short: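 Compounds are applied to the cln2 rad14 yeast strain, and growth is then compared with that of vehicle-treated cultures to give inhibition.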

[5] = NCI Yeast Anticancer Drug Screen. Data for the bub3 strain (AID 167); conditions: S. cerevisiae bub3 mutant strain, at 50.0 µM, active compounds read high
In short: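 In this screen, a yeast mutant lacking normal mitotic checkpoint function is challenged with compound. Relative growth versus vehicle gives the inhibition value.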

[6] = NCI Yeast Anticancer Drug Screen. Data for the mlh1 rad18 strain (AID 175); conditions: S. cerevisiae mlh1 rad18 strain growth inhibition; at 50.0 µM; active compounds read high
In short: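 Read-out is yeast growth inhibition, calculated against vehicle-only controls. The compound was applied to a strain engineered with DNA damage repair alterations.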

| SMILES | growth inhibition [1] | growth inhibition [2] | growth inhibition [3] | growth inhibition [4] | growth inhibition [5] | growth inhibition [6] |
| --- | --- | --- | --- | --- | --- | --- |
| Cc1c(C(=O)O)sc2ccc([N+](=O)[O-])cc12 | -8.15% | 2.5% | -9.35% | -46.5% | -13.3% | -0.6% |
| CCOC(=O)c1cc(C)nc2ccc(Br)cc12 | -3.2% | 3.45% | -11.2% | -5.85% | 4.2% | -11.7% |
| COc1cc(C2c3cc4c(cc3OC(NNC(N)=S)C2C)OCO4)cc(OC)c1OC (configuration not stated) | -4% | -17.4% | 2.5% | -0.2% | 6.95% | -9.9% |
| Cn1cc(C(=O)C2CCCCC2)ccc1=O | -4.6% | -11.8% | -2.6% | 15.9% | -14.2% | -19.3% |
| CCCCOC(=O)C1CCCCC1C(=O)OCCCC (configuration not stated) | -3.7% | 14.8% | -0.45% | 63.1% | 12.2% | -21.4% |
| O=[N+]([O-])c1ccc2c3c(ccc([N+](=O)[O-])c13)CC2 | -9.35% | -13.3% | -6.75% | -29.2% | -18.4% | -18.3% |
| Nc1c(F)c(F)cc(F)c1[N+](=O)[O-] | 2.6% | -2.7% | 2.55% | 7.6% | 9.6% | 4.35% |
| NC(=O)NN1CC(=O)N(c2ccccc2)CC1=O | 7.75% | 8.2% | 6.8% | -18.1% | 14.2% | 28.6% |
| COc1ccc(OC)c2nc3c(C(=O)NCCN(C)C)cccc3nc12 | -15.7% | -25.5% | -55.7% | -35.2% | -31.4% | -68.1% |
| COc1cc(C(=O)O[C@H]2CCC3CCC2N3C)cc(OC)c1OC (some centres not stated) | -46.4% | -31.7% | -4.05% | -9.45% | -3.85% | -47% |
| CC(C)C1SCC(=O)N1c1nncs1 (configuration not stated) | -2.55% | 22.4% | 9.15% | -27.8% | -0.9% | 5% |
| O=C1CC2(CCCCC2)C(=O)N1c1cc([N+](=O)[O-])ccn1 | 25.4% | 14.7% | 0.8% | 17.6% | 10% | 19.8% |
| CCOc1ccccc1NC(=O)C(=O)c1c(O)c2ccc(O)cc2oc1=O | 25.7% | 9.55% | 4.8% | 1.8% | -3.25% | -1.75% |
| CN(c1ccccc1)S(=O)(=O)c1ccc([N+](=O)[O-])cc1 | -13.4% | -52.7% | 6.75% | -7.1% | 21.8% | -5.45% |
| COc1cc(C2c3c(oc4ccccc4c3=O)Oc3oc4ccccc4c(=O)c32)cc(OC)c1O | -17.4% | 4.65% | 5.25% | 31.9% | -0.3% | -13.1% |
| CCOC(=O)NC(=O)c1cn(CCN2CCN(C(=O)CCCCCCCCCCNc3ncnc4nc[nH]c34)CC2)c(=O)[nH]c1=O | -18.5% | -6.75% | -12.8% | -25.6% | 0.05% | -14.2% |
| CC(=O)NCC1(c2ccccc2)CCN(CC2COc3ccccc3O2)CC1 (configuration not stated) | -15.3% | -16.4% | -15.2% | 16% | 17.1% | 9.45% |
| CC1(C2(C)Nc3ccccc3O2)Nc2ccccc2O1 (configuration not stated) | 10.2% | 8.35% | 9.95% | -36.8% | 3.65% | 9.05% |
| CC1(C)C2CC(NC(=O)c3ccc([N+](=O)[O-])cc3)C1C2 (configuration not stated) | 18.6% | 4.6% | -1.5% | -4.9% | 3.25% | 11.9% |

| SMILES | growth inhibition [1] | growth inhibition [2] | growth inhibition [3] | growth inhibition [4] | growth inhibition [5] | growth inhibition [6] |
| --- | --- | --- | --- | --- | --- | --- |
| CC(=O)OC(NC(=O)c1cc(C)cc(C)c1)c1ccncc1 (configuration not stated) | -2.05% | -3.05% | -0.75% | -8.1% | 4.6% | 1.25% |
| CC(=O)[C@H]1CC[C@H]2[C@@H]3CC[C@H]4C[C@@H](OC(c5ccccc5)(c5ccccc5)c5ccccc5)CC[C@]4(C)[C@H]3CC[C@]12C | -3.55% | 11.8% | 0.95% | -3.95% | -5.5% | -17.6% |
| CC(C)(C)NC(=O)NC(C)(C)C | -15.1% | -7.95% | 7.3% | 14.8% | 20.9% | 4.45% |
| c1ccc(C2=NOC(c3ccccc3)N2C23CC4CC(CC(C4)C2)C3)cc1 (configuration not stated) | 2.9% | 4.4% | -17.5% | 24.4% | -13% | 36.1% |
| CCCNC(=O)Oc1ccccc1C(N)=O | -3.35% | -20.1% | -4.4% | -44% | 8% | -5.75% |
| CNC(=O)NS(=O)(=O)c1cccc([N+](=O)[O-])c1 | -0.3% | 5.35% | -8.3% | 1.9% | -21.6% | -17.3% |
| CCCCCCCCCCCCOc1cccc(OCCCCCCCCCCCC)c1 | 29.4% | -4.75% | 21.8% | -41.1% | -1.9% | -19.1% |
| CCCCNC(=O)c1cc(S(=O)(=O)n2cc[nH]c2=O)c(SC)cc1Cl | 4.1% | 2.7% | 15.8% | -2.75% | -5.05% | 31.2% |
| O=C(c1ccc(Cl)cc1)c1onc(-c2ccccc2)c1-c1ccccc1 | -13.6% | 0% | -0.3% | -43.9% | -9.2% | -3.05% |
| O=S(/C=C/C=C/S(=O)(=O)c1ccccc1)c1ccccc1 (configuration not stated) | 18.1% | 24.2% | 30.5% | 19.3% | 43.4% | 74% (active) |
| COc1ccc(NC(=O)C(=O)Cc2nc3ccc([N+](=O)[O-])cc3[nH]c2=O)c(OC)c1 | 9.85% | 14.7% | -3.7% | 3.95% | 6.15% | 22.6% |
| CN=NNc1ccc(C#N)cc1 | 7.3% | 1.4% | -1.85% | -14.1% | -6.65% | 5.5% |
| C=CC(O)C1OC2OC(C)(C)OC2C2OC(C)(C)OC12 (configuration not stated) | -2.75% | 13.2% | 2.7% | -32.8% | 21.4% | 5.45% |
| CCC(O)(c1ccccc1)C(OC)c1ccccc1 (configuration not stated) | 15.3% | 5.35% | 14.5% | 7.25% | -0.35% | 21.1% |
| CCOc1ccc(CO)cc1 | 8.5% | 0.2% | 8.55% | 34% | -8.95% | -38.8% |
| O=C1OC2C(Cl)CC(Cl)CC2C=C1c1cccc([N+](=O)[O-])c1 (configuration not stated) | -3.3% | 12.2% | -16.6% | -21.9% | 11.8% | -0.4% |
| CON(C)S(=O)c1ccc([N+](=O)[O-])cc1 (configuration not stated) | 29.8% | 19.1% | 5.45% | -15.6% | -6.05% | 22.1% |
| O=C(N=C1SCCN1C(=O)C(C(F)(F)F)C(F)(F)F)C(C(F)(F)F)C(F)(F)F | -20.6% | -3.5% | 4.95% | 28.4% | 2.3% | -36.9% |
